Here are results for 15 compounds from PubChem BioAssay (EPA / NIEHS).

Results filed as inconclusive are left out. Calls of active or inactive are those of the source. Rule for the calls: active = hit-call score of the fitted dose curve at least 0.9, where 1 is the maximum; inconclusive = response in the unintended direction; inactive = score below 0.9.

For experiment [1], the target named is Serine/threonine-protein phosphatase PP1-alpha catalytic subunit (Homo sapiens) (UniProt P62136). The experiment can be described thus: NVS_ENZ_hPPP1CA: NovaScreen (NVS) Enzymatic Assay for human Protein Phosphatase 1 Aatalytic subunit Alpha (PPP1CA) (AID 2283200). Summed up: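 Chemicals were first screened in duplicate at 25 uM, and those passing threshold (e.g. 30% inhibition) were run as concentration series to 50 uM. Cell-free recombinant protein, 1.33 h read, fluorescent substrate/product mobility-shift detection, normalised to DMSO.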

Experiment [2] has as its target human Matrix Metalloproteinase-9 (MMP9), MMP9 (gene 4318) (UniProt P14780). Description: NVS_ENZ_hMMP9: NovaScreen (NVS) Enzymatic Assay for human Matrix Metalloproteinase-9 (MMP9) (AID 2283190).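 Note: cell-free recombinant MMP9 protease activity read by fluorescent substrate signal; active means inhibition seen as loss of fluorescence signal versus DMSO.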 The gist of the method: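 Cell-free recombinant MMP9 enzyme activity measured by fluorescence intensity 1 h after dosing. Primary screen in duplicate at 25 uM, actives followed in concentration series; loss of signal relative to DMSO.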

The target of experiment [3] is human Phosphoinositide 3-kinase alpha (PI3Ka), PIK3CA (gene 5290) (UniProt P42336). Description: NVS_ENZ_hPI3Ka: NovaScreen (NVS) Enzymatic Assay for human Phosphoinositide 3-kinase alpha (PI3Ka) (AID 2283196). The gist of the method: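 Recombinant human PI3Kα with fluorescent substrate, 1 h, product separated by electrophoretic mobility shift; 25 uM duplicate screen, hits (e.g., 30% inhibition) retested singly up to 50 uM; loss of signal vs DMSO.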

Experiment [4] concerns the target human Phosphodiesterase 4A1 (PDE4A1), PDE4A (gene 5141) (UniProt P27815). The experiment can be described thus: NVS_ENZ_hPDE4A1: NovaScreen (NVS) Enzymatic Assay for human Phosphodiesterase 4A1 (PDE4A1) (AID 2283191). The gist of the method: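 Fluorescent substrate turnover by recombinant PDE4A1 read after 1 h by mobility-shift separation. Primary duplicate screen at 25 uM; hits retested in concentration series with a 50 uM maximum, relative to DMSO.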

Experiment [5] has as its target human Phosphodiesterase 5 (PDE5), PDE5A (gene 8654) (UniProt O76074). Description: NVS_ENZ_hPDE5: NovaScreen (NVS) Enzymatic Assay for human Phosphodiesterase 5 (PDE5) (AID 2283194). Summed up: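 Screening began in duplicate at 25 uM, with actives taken into concentration-response. Enzyme activity of recombinant PDE5 toward its substrate was measured at 1 h by fluorescence mobility-shift detection, relative to DMSO controls.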

In experiment [6] the target is Tyrosine-protein phosphatase non-receptor type 11 (Homo sapiens) (UniProt Q06124). Description: NVS_ENZ_hPTPN11: NovaScreen (NVS) Enzymatic Assay for human Protein Tyrosine Phosphatase Non-receptor Type 11 (PTPN11) (AID 2283202). The gist of the method:
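Compounds first tested in duplicate at 25 uM; those reaching ~30% inhibition rerun in singleton concentration-response, top 50 uM. Phosphatase activity measured after 0.5 h by fluorescence with mobility-shift separation, relative to DMSO.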

Experiment [7] deals with human Phosphatase and Tensin Homolog (PTEN), PTEN (gene 5728) (UniProt P60484). The experiment can be described thus: NVS_ENZ_hPTEN: NovaScreen (NVS) Enzymatic Assay for human Phosphatase and Tensin Homolog (PTEN) (AID 2283203). Summed up:
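Loss of fluorescent product signal after mobility-shift separation reports PTEN activity, recombinant human enzyme, 1 h after compound addition. Single 25 uM duplicate screen, then concentration-response on actives; DMSO baseline.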

Experiment [8] concerns the target human Protein Tyrosine Phosphatase Non-receptor Type 2 (PTPN2), PTPN2 (gene 5771) (UniProt P17706). The experiment can be described thus: NVS_ENZ_hPTPN2: NovaScreen (NVS) Enzymatic Assay for human Protein Tyrosine Phosphatase Non-receptor Type 2 (PTPN2) (AID 2283207). Summed up:
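Activity measured as fluorescence after mobility-shift separation of substrate and product, 1 h after compound. Duplicate single-point 25 uM primary testing, concentration series for actives; inhibition scored as signal loss relative to DMSO baseline.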

The target in experiment [9] is human NIMA (Never In Mitosis Gene A)-Related Kinase 2 (NEK2), NEK2 (gene 4751) (UniProt P51955). Description: NVS_ENZ_hNEK2: NovaScreen (NVS) Enzymatic Assay for human NIMA (Never In Mitosis Gene A)-Related Kinase 2 (NEK2) (AID 2283188). The gist of the method:
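Compounds were first screened in duplicate at 25 uM, with actives followed up in concentration series. Recombinant NEK2 activity, cell-free, was read 1 h after dosing by fluorescence intensity after mobility-shift separation. Signal loss was scored against DMSO.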

Experiment [10] addresses human Phosphodiesterase 10 (PDE10), PDE10A (gene 10846) (UniProt Q9Y233). The experiment can be described thus: NVS_ENZ_hPDE10: NovaScreen (NVS) Enzymatic Assay for human Phosphodiesterase 10 (PDE10) (AID 2283195). The gist of the method:
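Biochemical single-readout PDE10A assay, cell-free, extracted protein. Compounds first screened at 25 uM in duplicate, hits then titrated to 50 uM max. Activity measured after 1 h; loss-of-signal fitted against DMSO negative control.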

Experiment [11] deals with human Protein Tyrosine Phosphatase Non-receptor Type 1 (PTPN1), PTPN1 (gene 5770) (UniProt P18031). Description: NVS_ENZ_hPTPN1: NovaScreen (NVS) Enzymatic Assay for human Protein Tyrosine Phosphatase Non-receptor Type 1 (PTPN1) (AID 2283201). Summed up: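 Chemicals were first tested in duplicate at 25 uM, and those passing threshold went on to singleton concentration series topping at 50 uM. Recombinant enzyme, specific substrate, product separated by mobility shift, fluorescence read at 1.33 h; activity loss relative to DMSO.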

Experiment [12] deals with PPP2CA (gene 5515) (UniProt P67775). The experiment can be described thus: NVS_ENZ_hPPP2CA: NovaScreen (NVS) Enzymatic Assay for human Protein Phosphatase 2 Aatalytic subunit Alpha (PPP2CA) (AID 2283199). Summed up:
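Cell-free phosphatase activity: fluorescent substrate turnover by recombinant human enzyme, resolved by mobility shift at 1.33 h. Compounds passing the 25 uM duplicate primary screen were rerun in singleton series with a 50 uM top concentration.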

In experiment [13] the target is Tyrosine-protein phosphatase non-receptor type 12 (Homo sapiens) (UniProt Q05209). Description: NVS_ENZ_hPTPN12: NovaScreen (NVS) Enzymatic Assay for human Protein Tyrosine Phosphatase Non-receptor Type 12 (PTPN12) (AID 2283204). The gist of the method:
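Single-concentration duplicates (25 uM) preceded singleton concentration-response up to 50 uM for chemicals passing threshold. Cell-free recombinant PTPN12 activity was read 1.33 h after dosing via fluorescence after mobility-shift separation; loss of signal versus DMSO.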

Experiment [14] addresses Tyrosine-protein phosphatase non-receptor type 13 (Homo sapiens) (UniProt Q12923). The experiment can be described thus: NVS_ENZ_hPTPN13: NovaScreen (NVS) Enzymatic Assay for human Protein Tyrosine Phosphatase Non-receptor Type 13 (PTPN13) (AID 2283205). Summed up:
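Screened first at a single 25 uM in duplicate; compounds passing the threshold (e.g. 30% inhibition) were rerun in concentration series, top 50 uM. Recombinant enzyme, fluorescent substrate, mobility-shift separation, 0.5 h read. Data fitted as inhibition relative to DMSO.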

For experiment [15], the target named is human Mitogen- and Stress-activated Protein Kinase-1 (Msk1), RPS6KA5 (gene 9252) (UniProt O75582). Description: NVS_ENZ_hMsk1: NovaScreen (NVS) Enzymatic Assay for human Mitogen- and Stress-activated Protein Kinase-1 (Msk1) (AID 2283187). Summed up: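 Chemicals first run in duplicate at 25 uM, with actives followed up in singleton concentration series to 50 uM maximum. Enzyme activity came from substrate/product mobility-shift separation with fluorescence detection after 1 h incubation of the recombinant protein.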

In experiment [16] the target is cAMP-dependent protein kinase catalytic subunit alpha (Homo sapiens) (UniProt P17612). Description: NVS_ENZ_hPKA: NovaScreen (NVS) Enzymatic Assay for human Protein Kinase A (PKA) (AID 2283192). The gist of the method: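 Cell-free kinase activity read by fluorescence after mobility-shift separation of substrate and product, 1 h post-dosing. Single-concentration duplicate screen (25 uM) preceded singleton concentration series (top 50 uM); loss of signal versus DMSO.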

human Matrix Metalloproteinase-9 (MMP9), MMP9 (gene 4318), sequence (P14780 whole entry, looked up): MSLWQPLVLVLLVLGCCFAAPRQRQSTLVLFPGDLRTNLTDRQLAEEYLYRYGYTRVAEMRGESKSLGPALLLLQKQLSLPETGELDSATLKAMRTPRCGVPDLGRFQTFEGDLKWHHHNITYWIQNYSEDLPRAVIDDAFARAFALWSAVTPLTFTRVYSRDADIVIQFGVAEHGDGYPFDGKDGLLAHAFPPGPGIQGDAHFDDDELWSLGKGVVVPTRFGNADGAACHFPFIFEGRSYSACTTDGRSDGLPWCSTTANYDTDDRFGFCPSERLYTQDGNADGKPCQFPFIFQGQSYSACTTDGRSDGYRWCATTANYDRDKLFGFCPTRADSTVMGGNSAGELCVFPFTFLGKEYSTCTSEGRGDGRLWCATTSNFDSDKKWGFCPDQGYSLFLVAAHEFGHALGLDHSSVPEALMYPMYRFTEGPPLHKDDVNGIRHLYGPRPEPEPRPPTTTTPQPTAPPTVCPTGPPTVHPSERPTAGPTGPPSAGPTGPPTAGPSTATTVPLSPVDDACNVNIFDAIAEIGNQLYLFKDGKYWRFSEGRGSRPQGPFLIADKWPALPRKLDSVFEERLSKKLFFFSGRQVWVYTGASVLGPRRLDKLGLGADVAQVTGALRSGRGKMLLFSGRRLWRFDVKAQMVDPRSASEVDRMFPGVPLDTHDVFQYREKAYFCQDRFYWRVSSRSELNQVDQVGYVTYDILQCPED
human Protein Tyrosine Phosphatase Non-receptor Type 2 (PTPN2), PTPN2 (gene 5771), sequence (P17706 whole entry, looked up): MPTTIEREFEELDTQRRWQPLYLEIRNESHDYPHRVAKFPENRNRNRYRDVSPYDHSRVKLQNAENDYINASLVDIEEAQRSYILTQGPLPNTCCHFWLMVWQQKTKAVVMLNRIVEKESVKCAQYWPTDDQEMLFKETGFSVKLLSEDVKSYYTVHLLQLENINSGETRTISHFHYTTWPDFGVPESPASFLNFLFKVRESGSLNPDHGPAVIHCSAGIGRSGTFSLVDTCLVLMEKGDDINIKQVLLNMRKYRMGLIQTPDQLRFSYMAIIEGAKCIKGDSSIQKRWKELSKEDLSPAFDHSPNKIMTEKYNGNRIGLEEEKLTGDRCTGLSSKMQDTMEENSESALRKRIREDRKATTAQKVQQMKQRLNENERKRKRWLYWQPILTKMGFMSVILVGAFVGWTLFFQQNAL
Serine/threonine-protein phosphatase PP1-alpha catalytic subunit (Homo sapiens), sequence (P62136 whole entry, looked up): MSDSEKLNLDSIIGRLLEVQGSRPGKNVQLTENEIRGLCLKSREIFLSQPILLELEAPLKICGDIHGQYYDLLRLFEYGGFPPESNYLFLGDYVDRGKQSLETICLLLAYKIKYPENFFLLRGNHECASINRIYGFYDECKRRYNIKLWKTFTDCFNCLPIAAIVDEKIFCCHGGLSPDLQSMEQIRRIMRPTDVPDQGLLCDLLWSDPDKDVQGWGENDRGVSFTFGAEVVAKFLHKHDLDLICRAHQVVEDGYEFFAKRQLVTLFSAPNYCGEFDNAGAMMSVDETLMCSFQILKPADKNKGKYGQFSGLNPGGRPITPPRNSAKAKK
Tyrosine-protein phosphatase non-receptor type 11 (Homo sapiens), sequence (Q06124 whole entry, looked up): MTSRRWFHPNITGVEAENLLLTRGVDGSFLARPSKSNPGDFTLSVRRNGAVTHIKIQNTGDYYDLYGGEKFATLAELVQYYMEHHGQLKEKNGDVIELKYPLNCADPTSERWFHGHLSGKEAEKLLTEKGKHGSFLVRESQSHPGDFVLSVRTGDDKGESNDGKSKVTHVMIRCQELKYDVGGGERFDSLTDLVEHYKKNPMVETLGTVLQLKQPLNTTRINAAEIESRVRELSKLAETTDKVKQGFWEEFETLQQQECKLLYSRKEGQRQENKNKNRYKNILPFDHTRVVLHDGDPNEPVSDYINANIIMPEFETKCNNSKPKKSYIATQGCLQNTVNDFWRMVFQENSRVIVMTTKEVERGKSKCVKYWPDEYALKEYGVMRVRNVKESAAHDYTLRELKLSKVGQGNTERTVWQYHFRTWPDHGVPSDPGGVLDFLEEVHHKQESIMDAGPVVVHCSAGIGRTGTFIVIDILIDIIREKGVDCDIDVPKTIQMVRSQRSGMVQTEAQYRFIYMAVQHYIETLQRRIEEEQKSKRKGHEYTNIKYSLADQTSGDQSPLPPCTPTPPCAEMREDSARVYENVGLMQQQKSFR
human Phosphatase and Tensin Homolog (PTEN), PTEN (gene 5728), sequence (P60484 whole entry, looked up): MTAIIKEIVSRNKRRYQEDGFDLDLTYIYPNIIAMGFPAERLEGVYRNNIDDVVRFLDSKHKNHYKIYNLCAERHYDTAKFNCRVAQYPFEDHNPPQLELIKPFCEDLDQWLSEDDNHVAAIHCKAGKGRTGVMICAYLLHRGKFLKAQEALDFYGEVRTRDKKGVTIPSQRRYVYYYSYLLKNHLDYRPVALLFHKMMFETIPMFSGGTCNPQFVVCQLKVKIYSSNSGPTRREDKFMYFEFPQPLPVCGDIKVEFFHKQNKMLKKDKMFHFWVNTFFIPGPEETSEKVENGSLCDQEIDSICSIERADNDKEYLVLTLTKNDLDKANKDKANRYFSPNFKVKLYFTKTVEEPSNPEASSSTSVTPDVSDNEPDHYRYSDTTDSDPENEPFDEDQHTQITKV
human Phosphoinositide 3-kinase alpha (PI3Ka), PIK3CA (gene 5290), sequence (P42336 whole entry, looked up): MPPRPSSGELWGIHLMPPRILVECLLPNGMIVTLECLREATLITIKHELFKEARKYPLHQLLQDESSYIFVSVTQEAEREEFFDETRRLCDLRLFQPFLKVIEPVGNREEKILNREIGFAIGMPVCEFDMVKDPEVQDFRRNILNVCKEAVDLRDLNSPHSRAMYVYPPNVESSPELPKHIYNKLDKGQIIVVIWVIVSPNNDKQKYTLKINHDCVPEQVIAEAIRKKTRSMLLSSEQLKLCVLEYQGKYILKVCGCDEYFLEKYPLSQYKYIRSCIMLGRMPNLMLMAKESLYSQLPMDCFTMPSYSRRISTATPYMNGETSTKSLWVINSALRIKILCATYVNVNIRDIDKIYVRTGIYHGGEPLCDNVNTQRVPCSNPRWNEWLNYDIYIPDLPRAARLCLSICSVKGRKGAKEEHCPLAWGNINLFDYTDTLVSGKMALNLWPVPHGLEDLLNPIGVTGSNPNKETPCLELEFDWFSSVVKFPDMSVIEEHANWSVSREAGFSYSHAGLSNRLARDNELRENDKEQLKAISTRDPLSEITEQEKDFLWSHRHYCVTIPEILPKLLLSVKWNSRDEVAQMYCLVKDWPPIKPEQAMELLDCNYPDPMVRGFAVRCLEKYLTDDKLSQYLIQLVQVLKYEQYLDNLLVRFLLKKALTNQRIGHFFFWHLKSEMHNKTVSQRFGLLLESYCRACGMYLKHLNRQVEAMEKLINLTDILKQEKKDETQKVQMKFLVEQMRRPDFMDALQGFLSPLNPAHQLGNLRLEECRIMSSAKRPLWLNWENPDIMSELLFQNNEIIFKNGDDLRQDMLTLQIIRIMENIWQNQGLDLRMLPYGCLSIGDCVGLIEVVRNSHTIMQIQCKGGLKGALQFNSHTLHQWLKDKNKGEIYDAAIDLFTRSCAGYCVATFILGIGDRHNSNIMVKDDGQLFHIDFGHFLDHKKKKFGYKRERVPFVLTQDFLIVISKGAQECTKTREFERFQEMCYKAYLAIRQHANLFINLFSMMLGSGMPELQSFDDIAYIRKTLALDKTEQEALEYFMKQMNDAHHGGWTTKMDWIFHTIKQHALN
human Phosphodiesterase 10 (PDE10), PDE10A (gene 10846), sequence (Q9Y233 whole entry, looked up): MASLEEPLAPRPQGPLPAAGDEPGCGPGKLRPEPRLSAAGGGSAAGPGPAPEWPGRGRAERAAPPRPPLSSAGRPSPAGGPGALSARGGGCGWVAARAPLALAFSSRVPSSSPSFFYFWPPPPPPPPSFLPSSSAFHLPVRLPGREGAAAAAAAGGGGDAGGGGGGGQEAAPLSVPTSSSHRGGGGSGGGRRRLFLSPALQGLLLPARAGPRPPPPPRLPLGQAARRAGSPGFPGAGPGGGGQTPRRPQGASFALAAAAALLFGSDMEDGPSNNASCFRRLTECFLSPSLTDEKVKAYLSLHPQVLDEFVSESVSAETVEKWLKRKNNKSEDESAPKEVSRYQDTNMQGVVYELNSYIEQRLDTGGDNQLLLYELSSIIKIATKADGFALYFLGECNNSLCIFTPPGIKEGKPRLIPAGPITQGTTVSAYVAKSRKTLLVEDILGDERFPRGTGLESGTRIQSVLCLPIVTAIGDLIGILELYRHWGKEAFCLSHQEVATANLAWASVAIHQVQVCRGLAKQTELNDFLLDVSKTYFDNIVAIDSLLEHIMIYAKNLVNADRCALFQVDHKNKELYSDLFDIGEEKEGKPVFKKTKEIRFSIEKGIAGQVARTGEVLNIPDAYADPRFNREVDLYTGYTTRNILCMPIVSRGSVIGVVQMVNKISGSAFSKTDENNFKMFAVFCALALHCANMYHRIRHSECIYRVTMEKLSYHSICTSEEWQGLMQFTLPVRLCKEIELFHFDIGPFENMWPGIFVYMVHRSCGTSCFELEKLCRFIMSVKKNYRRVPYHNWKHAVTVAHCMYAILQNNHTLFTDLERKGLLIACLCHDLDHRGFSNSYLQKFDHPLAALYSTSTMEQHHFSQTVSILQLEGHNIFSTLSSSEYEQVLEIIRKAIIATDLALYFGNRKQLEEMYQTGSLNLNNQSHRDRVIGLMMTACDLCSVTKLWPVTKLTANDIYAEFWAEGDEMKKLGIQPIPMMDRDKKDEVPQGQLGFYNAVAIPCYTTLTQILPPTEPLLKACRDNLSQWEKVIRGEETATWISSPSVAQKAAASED
human NIMA (Never In Mitosis Gene A)-Related Kinase 2 (NEK2), NEK2 (gene 4751), sequence (P51955 whole entry, looked up): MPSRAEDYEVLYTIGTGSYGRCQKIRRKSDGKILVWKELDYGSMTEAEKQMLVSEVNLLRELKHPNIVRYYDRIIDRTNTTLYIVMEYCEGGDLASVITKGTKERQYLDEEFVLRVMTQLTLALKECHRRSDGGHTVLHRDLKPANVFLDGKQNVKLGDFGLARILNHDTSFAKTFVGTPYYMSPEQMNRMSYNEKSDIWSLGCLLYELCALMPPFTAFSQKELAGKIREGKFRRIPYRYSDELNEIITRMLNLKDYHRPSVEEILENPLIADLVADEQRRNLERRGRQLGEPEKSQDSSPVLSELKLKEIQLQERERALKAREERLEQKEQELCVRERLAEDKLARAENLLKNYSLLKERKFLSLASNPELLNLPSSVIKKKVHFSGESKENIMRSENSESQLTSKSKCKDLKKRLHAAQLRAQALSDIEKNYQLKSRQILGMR

`N#CN`: in experiment [1], the call was inactive.

With `CNC(=O)CSP(=S)(OC)OC`, the call in experiment [2] was inactive.

On to `O=[N+]([O-])/N=C1\NCCN1Cc1ccc(Cl)nc1`, for which, in experiment [3], the call was inactive.

Regarding `CCN(CC)C(=O)SCc1ccc(Cl)cc1`, the compound was classed as inactive in experiment [3].

Turning to `CCCN(CCOc1c(Cl)cc(Cl)cc1Cl)C(=O)n1ccnc1`, the AC50 – broadly, the midpoint of the concentration-response curve, whichever way the signal moves – in experiment [4] was 7.79 µM (active); in experiment [5], 9.58 µM (active).

In the case of `[2H]C1([2H])[n+]2ccccc2-c2cccc[n+]2C1([2H])[2H]`, the AC50 in experiment [1] was 4.96 µM (active); in experiment [7] it was 0.00229 µM (active). For the same compound, the outcome in [6] was inactive.

With `CC(C)(C)C(O)/C(=C\c1ccc(Cl)cc1Cl)n1cncn1` (stereo unspecified), the result in experiment [8] was inactive.

For the compound `ClC1C(Cl)C(Cl)C(Cl)C(Cl)C1Cl` (stereo unspecified), the compound was classed as inactive in experiment [7].

As for `N#Cc1c(Cl)c(Cl)c(Cl)c(C#N)c1Cl`, the compound was classed as inactive in [9], in [10], in experiment [11] and in [7]. Further, the AC50 in [5] was 31.8 µM (active); in [3] it was 33.1 µM (active); in experiment [6], 40 µM (active).

On to `CC[C@H](C)[C@H]1O[C@]2(C=C[C@@H]1C)C[C@@H]1C[C@@H](C/C=C(\C)[C@@H](O[C@H]3C[C@H](OC)[C@@H](O[C@H]4C[C@H](OC)[C@@H](O)[C@H](C)O4)[C@H](C)O3)[C@@H](C)/C=C/C=C3\CO[C@@H]4[C@H](O)C(C)=C[C@@H](C(=O)O1)[C@]34O)O2` (tested in a mixture with another compound), for which the half-maximal activity concentration (AC50) in experiment [2] is 5.22 µM (active); in experiment [3], 5.57 µM (active); in experiment [8], 41.1 µM (active). For the same compound, the result in experiment [6] was inactive.

With `CC(C)(C)C(O)C(Oc1ccc(Cl)cc1)n1cncn1` (stereo unspecified), the result in [4], in experiment [5], in experiment [10], in [12], in experiment [7] and in [13] was inactive. Besides, the compound was called inactive in experiment [14] and in experiment [8].

For `O=[N+]([O-])c1c(Cl)c(Cl)c(Cl)c(Cl)c1Cl`, in experiment [1], the compound was called inactive.

In the case of `CC1(C)C(C=C(Cl)Cl)C1C(=O)OC(C#N)c1ccc(F)c(Oc2ccccc2)c1` (stereo unspecified), the result in experiment [9] was inactive.

Regarding `CN1CSC(=S)N(C)C1`, the result in [2] and in [8] was inactive.

Regarding `O=C(O)C(F)(F)C(F)(F)C(F)(F)C(F)(F)C(F)(F)C(F)(F)C(F)(F)F`, the compound was called inactive in experiment [15], in experiment [2], in experiment [16], in [11], in [6] and in experiment [7]. For the same compound, the compound was classed as inactive in [13], in [14] and in experiment [8]. The AC50 in [3] is 11.3 µM (active); in [12] it was 25 µM (active); in experiment [1] it was 0.493 µM (active).
